Source: PubChem BioAssay (NCI)
Compounds without any hit were thinned out: in the full panel of roughly 83,000, 20% have a hit.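 For each line, cells grew in 96-well plates with the test compound present at a single concentration for 48 hours.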 Values without a mark were called inactive. The source made the active and inactive calls. How the source made its calls: active means growth percent below 10; inactive means the rest.

Tests used:
Assay in all cases: NCI-60 one-dose screen, 48 h (100 = growth as untreated, 0 = no growth, -100 = all killed)
Conditions in all cases: 10 µM unless noted
SK-MEL-2 melanoma = system: SK-MEL-2 melanoma
EKVX NSCLC = system: EKVX NSCLC
SN12C renal = system: SN12C renal
UO-31 renal = system: UO-31 renal
TK-10 renal = system: TK-10 renal
ACHN renal = system: ACHN renal
CAKI-1 renal = system: CAKI-1 renal
A498 renal = system: A498 renal
CCRF-CEM leukemia = system: CCRF-CEM leukemia
MOLT-4 leukemia = system: MOLT-4 leukemia
SR leukemia = system: SR leukemia
RPMI-8226 leukemia = system: RPMI-8226 leukemia
OVCAR-8 ovarian = system: OVCAR-8 ovarian
OVCAR-5 ovarian = system: OVCAR-5 ovarian
OVCAR-4 ovarian = system: OVCAR-4 ovarian
SK-OV-3 ovarian = system: SK-OV-3 ovarian
IGROV1 ovarian = system: IGROV1 ovarian
OVCAR-3 ovarian = system: OVCAR-3 ovarian
HS 578T breast = system: HS 578T breast
NCI/ADR-RES ovarian = system: NCI/ADR-RES ovarian

| SMILES | growth (SK-MEL-2 melanoma) [%] | growth (EKVX NSCLC) | growth (SN12C renal) | growth (UO-31 renal) [%] | growth (TK-10 renal) | growth (ACHN renal) [%] | growth (CAKI-1 renal) | growth (A498 renal) | growth (CCRF-CEM leukemia) | growth (MOLT-4 leukemia) | growth (SR leukemia) | growth (RPMI-8226 leukemia) | growth (OVCAR-8 ovarian) | growth (OVCAR-5 ovarian) [%] | growth (OVCAR-4 ovarian) [%] | growth (SK-OV-3 ovarian) | growth (IGROV1 ovarian) | growth (OVCAR-3 ovarian) | growth (HS 578T breast) | growth (NCI/ADR-RES ovarian) |
| --- | --- | --- | --- | --- | --- | --- | --- | --- | --- | --- | --- | --- | --- | --- | --- | --- | --- | --- | --- | --- |
| CCc1ccc(CCC(=O)Nc2ncc(Cc3ccc(Cl)cc3)s2)o1 | 44.1 | 37.2% | 44.8% | 43 | 60% | 48.3 | 31.9% | 0.963% (active) | 22.4% | 36.5% | 18.4% | 31.5% | 31.3% | 52.1 | 63.8 | 37.4% | 34.8% | 1.07% (active) | 2.63% (active) | 17.3% |
| C=CCn1c(SCC(=O)Nc2ccc(C(=O)/C=C/c3cc(OC)c(OC)c(OC)c3)cc2)nnc1-c1cc(-c2ccc(OC)cc2)nc2ccccc12 | 102 | 100% | 90.3% | 76.3 | 121% | 89.2 | 81.5% | 89% | 66.6% | 66.4% | 50.9% | 55.5% | 72.8% | 105 | 90 | 98% | 98.5% | 93.4% | 90.4% | 96.4% |
| CC[C@H](Nc1nc(N)nc(C)c1C#N)c1nc2cccc(NCCCCCC(=O)NO)c2c(=O)n1-c1ccccc1 | 76.1 | 75% | 46.3% | 30.1 | 33.2% | 51.9 | 35.9% | -29.5% (active) | 43.3% | 30.7% | 67.9% | 62% | 68.5% | 44.2 | 76.1 | 53.1% | 9.52% (active) | 40.8% | 13.2% | 96.2% |
| O=C(Nc1ccccc1O)c1ccccc1Nc1ccnc(C(F)(F)F)c1 | 104 | 93% | 87.3% | 66.2 | 136% | 93.8 | 98.3% | 145% | 84.8% | 74.5% | 76% | 56.5% | 100% | 99.9 | 95.8 | 100% | 79.5% | 97.6% | 96.4% | 90.7% |
| C=C1C(=O)O[C@H]2[C@H]1CC/C(COC(=O)/C=C\C(=O)NCc1ccc(Cn3c(=O)sn(-c4ccccc4)c3=O)cc1)=C\CC[C@@]1(C)O[C@@H]21 | 89.8 | 98.9% | 83.1% | 59.4 | 67.1% | 42.1 | 65.1% | 91.2% | 1.9% (active) | 25.3% | 72.4% | 40.5% | 91.2% | 98.3 | 85 | 108% | 77.4% | 39.5% | 90.3% | 111% |
| COc1cc(C(=O)/C=C/c2ccc(N3CCN(C)CC3)cc2)cc(OC)c1OC | 107 | 88.6% | 98.5% | 73.2 | 110% | 97.6 | 90.9% | 108% | 105% | 98% | 91.2% | 107% | 98% | 96.5 | 101 | 100% | 94.8% | 98.6% | 94.3% | 95.2% |
| CCOC(=O)c1n[nH]n2c1nc(=O)c1cnn(C)c12 | 99.6 | 102% | 105% | 84.4 | 97.6% | 105 | 103% | 110% | 95.6% | 99.7% | 85.3% | 101% | 102% | 112 | 102 | 101% | 108% | 101% | 105% | 103% |
| COc1ccc(-c2cc(C(=O)N3N=C(c4ccc(N)cc4)CC3c3ccccc3)c3ccccc3n2)cc1 (stereo not given) | 39.8 | 70.8% | 51.7% | 45.5 | 58.4% | 37.6 | 24.5% | 29.1% | 25.6% | 35.2% | 22.6% | 23.5% | 47.5% | 64.7 | 65 | 34.9% | 49.5% | 10.7% | 36.8% | 34.4% |
| CCN1C(=O)N(CC)C2C1NN=c1s/c(=C\c3cc4ccccc4[nH]3)c(=O)n12 (stereo not given) | 23.1 | 54.5% | 11.2% | 18.7 | 59.6% | 11.7 | 7.63% (active) | 2.17% (active) | -8.2% (active) | 11.1% | 22.8% | -32.1% (active) | -14.2% (active) | 33.9 | 32.9 | 31.7% | 12.1% | 11.7% | 13.8% | 3.61% (active) |
| CC1=C(C(=O)n2c3ccccc3c3ccccc32)C(c2cccc([N+](=O)[O-])c2)C(C(=O)n2c3ccccc3c3ccccc32)=C(C)N1 | 102 | 102% | 99.9% | 71.4 | 104% | 93.4 | 77.5% | 93.1% | 88.7% | 83.1% | 68.5% | 93.4% | 99.4% | 99.2 | 103 | 97.7% | 98.4% | 100% | 96.5% | 98.7% |
| C[Se]C(=O)CC1=C2C=C(F)C=CC2/C(=C\c2ccc(S(C)=O)cc2)C1C (stereo not given) | 17.3 | -7.14% (active) | -51.6% (active) | 18 | -19.2% (active) | 11 | -20.9% (active) | -64.8% (active) | 10.6% | 6.51% (active) | 22.5% | -23.9% (active) | -66.1% (active) | 17.6 | 26.7 | 6.54% (active) | 21.3% | -7.75% (active) | 2.31% (active) | 2.59% (active) |
| COCCCOc1cc(C[C@@H](C[C@H](N)[C@@H](O)C[C@H](C(=O)NCC(C)(C)C(N)=O)C(C)C)C(C)C)ccc1OC | 104 | 92.6% | 104% | 84.4 | 109% | 101 | 89.2% | 103% | 110% | 103% | 103% | 111% | 105% | 110 | 101 | 113% | 111% | 116% | 71.3% | 103% |
| CCOc1ccc(NC(=O)c2cc(OC)c(OC)c(OC)c2)cc1 | 16.1 | 54.1% | 56% | 52 | 60.3% | 55.9 | 39.8% | -0.366% (active) | 27.9% | 31.6% | 24.7% | 27% | 49.5% | 94 | 65 | 40.6% | 53.1% | -3.43% (active) | 26.8% | 11.5% |
| CN(C)c1ccc(/C=C/C(=O)c2ccc(Nc3nc(Nc4ccc(F)cc4)nc(Nc4ccc(Cl)cc4)n3)cc2)cc1 | 52.6 | 67.2% | 101% | 59.2 | 97.9% | 75.3 | 70.9% | 83.4% | 4.13% (active) | -3.06% (active) | 4.77% (active) | 30.5% | 48.8% | 74.2 | 76.5 | 108% | 72.4% | 89.2% | 77.2% | 66.4% |
| O=C1/C(=C/c2ccc(C(F)(F)F)cc2)COc2ccc(O)cc21 | 99.7 | 96.3% | 69.3% | 44.8 | 99.2% | 91.3 | 71.9% | 109% | 3.29% (active) | 4.15% (active) | 9.82% (active) | -23.2% (active) | 76.4% | 96.5 | 82.7 | 116% | 82.5% | 94.8% | 95.8% | 94.3% |
